A selection: hits, their analogues and other compounds. The true share with any hit is near 17%.
TGFb SMAD3 inh: qHTS for Inhibitors of TGF-b; HepG2 CAGA-GFP TGF-b/SMAD3 reporter, GFP fluorescence, 18 h; TGF-beta stimulated, 500 pg/mL final; Potency, µM (top dose mostly 46.1 µM), usual class: inhibitors; 1.2% of 410,000 active; further: nearly all actives have a fitted effect of over 65% in size
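Inhibition was scored as loss of TGF-beta-induced (500 pg/mL final, 18 hours, 37 degrees C) GFP in HEPG2 cells carrying a CAGA-GFP reporter, in DMEM with 1% FBS. Well GFP was summed per cell; Activity was normalised to unstimulated and stimulated DMSO wells, then concentration-response fitting.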
HepG2 viability: qHTS for Inhibitors of TGF-b: Cytotox Counterscreen. HepG2 CAGA-GFP viability, ATP luminescence, 18 h. Potency, µM (titrated, usually from 46.1 µM), usual class: cytotoxic. 0.76% of 410,000 active. AID 588856, 2011
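CellTiter-Glo luminescence gave cytotoxicity after 18 hours at 37 degrees C. The cells were HepG2 CAGA-GFP in 1% FBS DMEM, stimulated with 500 pg/mL TGF-beta after compound addition. %Activity was normalised to no-cell wells (complete cell-killing) and DMSO (no toxicity), and curves were fitted and classified.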
ATXN2 expr inh: Primary qHTS for Inhibitors of ATXN expression. Potency, µM (highest dose often 57 µM), hits mostly inhibitors. 0.72% of 360,000 active. HEK-293 ATXN2-luciferase reporter, luminescence, 24 h; further: nearly all actives have a fitted effect of over 55% in size
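qHTS (up to 57 uM final) was run with 24 h compound exposure of reporter cells at 37 °C. Each well was multiplexed: SteadyGlo luminescence measured ATXN2-luciferase expression after a fluorogenic Gly-Phe-AFC viability readout (25 uM final).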
S2 tox: Viability Counterscreen for Primary qHTS for Inhibitors of ATXN expression; Potency, µM (series often up to 56.7 µM), usual class: cytotoxic; S2 cells (HEK-293 line with an ATXN2-luciferase reporter) viability, CellTiter-Fluor protease fluorescence, 24 h; 0.49% of 400,000 active; further: nearly all actives have a fitted effect of over 40% in size
TDP1 cell noCPT: qHTS for Inhibitors of human tyrosyl-DNA phosphodiesterase 1 (TDP1): qHTS in cells in absence of CPT; 15% of 420,000 active; AID 686978, 2013; DT40 Tdp1-/- hTDP1 cells, no CPT, ATP luminescence, 48 h; Potency, µM (titrated, usually from 46.2 µM), most hits filed as inhibitors; further: nearly all actives have a fitted effect of over 55% in size
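Readout: luminescence from CellTiter-Glo after 30 min in the dark at RT. Cells: DT40 Tdp1-/- with stable hTDP1, 400/well. Exposure: compounds alone, ≥48 hr, 37 °C.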
DT40 TDP1 CPT: qHTS for Inhibitors of human tyrosyl-DNA phosphodiesterase 1 (TDP1): qHTS in cells in presence of CPT; 12% of 420,000 active; Potency, µM (top dose mostly 46.2 µM), most hits filed as inhibitors; AID 686979, 2013; chicken DT40 Tdp1-/-;hTDP1 cells + 20 nM CPT, ATP luminescence, 48 h; further: nearly all actives have a fitted effect of over 55% in size
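Chicken DT40 Tdp1-/- cells complemented with human TDP1, 400 cells/well, exposed to compounds plus 20 nM camptothecin for at least 48 h at 37 C; viability read as ATP content by CellTiter-Glo luminescence.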
Numbers stand for hits; i = inactive; ? = inconclusive; nt = no result shown; + = active, no number; ! = a repeat was not active; [ ] = dose if it differs, or a comment. The call rests on the fitted dose curve; in most records, active means well fitted curve in the direction sought with a large enough effect; inconclusive means small, poorly fitted or top-dose-only effect, or another doubt; inactive means no such curve, though single readings can be large; an effect the other way counts as inactive or inconclusive.

SMILES	TGFb SMAD3 inh	HepG2 viability	ATXN2 expr inh	S2 tox	TDP1 cell noCPT	DT40 TDP1 CPT
CC(Oc1cccc(Cl)c1)C(=O)Nc1ccccc1C(=O)N1CCCCC1 (stereo not given)	i	i	i	i	?	23.1µM
COc1ccc(-c2cnc(SCC(=O)Nc3nc(C(C)(C)C)cs3)n2Cc2ccco2)cc1	?	i	i	i	21µM	?
C=CC[C@@H](CC(=O)N[C@@H](CO)Cc1ccccc1)C(=O)N[C@@H](COC(=O)[C@H](CC=C)CC(=O)OC(C)(C)C)Cc1c[nH]c2ccccc12	?	i	?	?	21µM	?
COc1ccc(-c2ccc([C@H]3[C@@H]4C=CCC[C@@]4(C)C(=O)N3Cc3ccccc3)c(F)c2)cc1	i	i	?	i	?	?
Cc1ccccc1CC(=O)Nc1sc(C(C)C)cc1C(=O)N1CCOCC1	i	i	i	?	i	i
CC(C)Cn1nc(NC(=O)c2cccs2)c2cc3ccccc3nc21	?	i	nt	nt	8.2µM	?
COc1cc(/C=C2\SC(=Nc3cccnc3)NC2=O)cc(OC)c1OC	i	i	i	i	?	?
Cc1ccc(-n2ncc(C(=O)Nc3ccc4c(c3)OCCO4)c2C2CCN(C(=O)OC(C)(C)C)CC2)cc1C	i	i	nt	nt	?	?
COc1ccc(CCNC(=O)c2cc3c(=O)n4ccccc4nc3n(Cc3ccco3)c2=N)cc1OC	i	i	nt	i	13µM	20.6µM
CCN(Cc1ccccc1)Cc1c(O)ccc2oc(C)c(C(=O)Nc3ccccc3C)c12	?	i	nt	nt	13µM	13µM
CSc1nc(N(CCO)CCO)c2sc3nc(-c4ccco4)c4c(c3c2n1)CCC4	?	i	?	?	11.6µM	16.4µM
COc1ccc(-c2nc3ccccc3s2)cc1NC(=O)c1ccccc1OC	i	i	i	i	21µM	5.2µM
O=C(CN1C(=O)NC2(CCCc3ccccc32)C1=O)N1CCCCC1 (stereo not given)	i	i	i	i	i	i
O=C(C1=C[C@H](c2csc3ccccc23)C[C@H](OCc2ccc(CO)cc2)O1)N1CCN(Cc2ccc3c(c2)OCO3)CC1	i	i	i	?	?	16µM
COc1ccccc1CNC(=O)c1cc(-c2ccccc2)nn1CC1CC(c2cccnc2)=NO1 (stereo not given)	i	i	i	i	?	?
O=C(NC1CCCCC1)c1c(O)nc2sccn2c1=O	i	i	i	i	?	?
Cc1nn(-c2ccc(N3CCCC3)nn2)c(C)c1CCC(=O)N1CCN(c2ccccc2)CC1	?	i	nt	nt	?	?
O=C(NCc1ccccc1F)c1sc2ncccc2c1-n1cccc1	i	i	i	?	?	23.1µM
COc1cc(/C=C/C(=O)N(Cc2ccccc2)c2ccccn2)cc(OC)c1OC	i	i	i	i	29.1µM	?
Cc1c(C(=O)NCc2ccc(Cl)cc2)sc2nc3n(c(=O)c12)CCC3	i	i	nt	nt	?	?
O=C(Nc1ccc(Oc2ccc(NC(=O)Nc3ccc([N+](=O)[O-])cc3)cc2)cc1)Nc1ccc([N+](=O)[O-])cc1	?	i	?	i	2.1µM	2.3µM
Cc1ccc(NC(=O)CN(C)C(=O)Cn2c(=O)oc3ccccc32)cc1	i	i	i	i	?	i
CCn1c(CCC(=O)Nc2cc(F)ccc2C)nc2cc(S(=O)(=O)N(C)C)ccc21	i	i	i	i	i	?
Cc1cc(N/N=C/c2ccc([N+](=O)[O-])o2)nc2ccccc12	i	i	?	nt	18µM	18µM
CC(C)OC(=O)N(C)C[C@@H]1OCc2cnnn2CCCC(=O)N([C@@H](C)CO)C[C@H]1C	i	i	i	i	i	i
SMILES	TGFb SMAD3 inh	HepG2 viability	ATXN2 expr inh	S2 tox	TDP1 cell noCPT	DT40 TDP1 CPT
S=C(Nc1ccc(Oc2ccccc2)cc1)NC1CCCC1	i	i	i	i	?	i
Cc1cccc(Cn2ccc(N)n2)c1	?	i	i	i	i	i
CC(C)CNC(=O)c1ccccc1N(Cc1ccccc1)S(C)(=O)=O	i	i	i	i	i	i
Cc1cccc(C)c1OCC(=O)N(Cc1ccc(Cl)cc1)CC1CCCO1 (stereo not given)	?	i	nt	nt	?	?
Cc1ccc(Cl)cc1N1CCN(S(=O)(=O)c2ccc3[nH]c4c(c3c2)CCCC4)CC1	10µM	i	i	i	?	?
CC(=O)Oc1ccccc1/C=C/c1ccc2ccccc2[n+]1C	i	i	nt	?	16µM	21µM
O=C(NCc1cccs1)c1ccc(S(=O)(=O)N2CCOCC2)cc1	i	i	i	i	i	i
COc1ccc(/C=N/N=C/c2ccc(OC)c(O)c2)cc1O	i	i	i	i	i	i
Cn1c(=O)c2c(nc(CN3CCN(c4cccc(Cl)c4)CC3)n2CCc2ccccc2)n(C)c1=O	?	i	?	i	10µM	13µM
CC1CN(C(=O)CCc2ccccc2)C(C)CN1C(=O)CCc1ccccc1 (stereo not given)	i	i	i	i	23.1µM	?
Cc1ccc(C(C)C)c(OCCSc2nc3ccccc3n2CC(O)CO)c1 (stereo not given)	?	i	?	?	16µM	13µM
CN(C)C(=O)CSc1nnc(-c2ccc(F)cc2)c2ccccc12	?	i	nt	i	?	i
N=c1n(CCCOc2ccccc2Cl)c2ccccc2n1CC(N)=O	13µM	i	?	i	21µM	18µM
COc1ccc(-c2c(NC(=O)c3ccco3)oc3ccccc3c2=O)cc1	i	i	i	i	i	i
CCOC(=O)c1cnc2ccc(C(=O)OC)cc2c1Nc1ccccc1CC	i	i	i	i	11.6µM	16.4µM
CCN(CC)S(=O)(=O)c1ccc2c(c1)N(CC(=O)NCCCN1CCN(c3ccc(OC)cc3)CC1)C(=O)CO2	i	i	i	?	?	i
CCOc1ccc(CCN2C(=O)C(=O)N([C@@H](Cc3ccccc3)CN3CCC[C@H]3CN3C(=O)C(=O)NC[C@@H]3Cc3ccccc3)C[C@@H]2CC(C)C)cc1	nt	nt	?	?	18.4µM	?
NC1=NC[C@H](Cc2ccccc2)N1CCCCC1CCCCC1	?	i	25µM	?	5.2µM	5.2µM
